Screening data as filed in PubChem BioAssay.
BH1578 lux ind: induces V. cholerae light production without autoinducers. V. cholerae BH1578 lux reporter, luminescence, 6 h. activation, % at 18.7 µM. 350,000 compounds, 0.16% hits. AID 588436; in the data active = activation mostly above about 9.7%, no sharp cut-off; inconclusive = no clear call, values can overlap the other calls; inactive = mostly below about 3.7%
PrP 5UTR inh: suppresses PrP 5' UTR mRNA reporter expression; inhibition, % (concentration not given with the values); 340,000 compounds, 0.35% hits; AID 488862; cell-based PrP 5' UTR mRNA reporter, plate reader; in the data active = inhibition above about 52%; also: 0 = median of the neutral control wells
SSB-PriA inh: blocks PriA binding to SSB C-terminal tail; 430,000 compounds, 0.6% hits; inhibition, % at 33 µM; AlphaScreen SSBct-PriA binding, biotinylated peptide; in the data active = inhibition mostly above about 37%, no sharp cut-off; inactive = mostly below about 20%;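 also: plate controls were negative control peptide for no effect and reference peptide for full effect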
FadD28 binding: blocks FadD28 binding to the bisubstrate probe; 360,000 compounds, 0.22% hits; AID 588549; inhibition, % at 12.5 µM; fluorescence polarization; in the data active = inhibition above about 8.5%, passing the limit was not always enough; inconclusive = no clear call, values can overlap the other calls
PrPC TRFRET: reduces human prion protein on the cell surface; inhibition, % at 13.8 µM; P04156; cell surface PrPC, TR-FRET read-out; 370,000 compounds, 0.43% hits; in the data active = inhibition above about 24%; also: 0% = median of the test wells and 100% = reference compound wells
PrP 5UTR single: prion 5' UTR mRNA inhibition, cherry-pick retest | shares compounds with PrP 5UTR inh | cell-based prion protein 5' UTR reporter, plate reader | inhibition, % at 2.5 µM | 1,100 compounds, 48% hits; in the data active = inhibition above about 54%; inconclusive = no clear call, values can overlap the other calls
* hit, by the source's call; i = inactive; ? = inconclusive; · = no result shown. Hits are enriched below; roughly 1.4% of the tested compounds scored in any of these assays.

SMILES	BH1578 lux ind	PrP 5UTR inh	SSB-PriA inh	FadD28 binding	PrPC TRFRET	PrP 5UTR single
Cc1ccc(/C=N/Nc2ccc(C(=O)O)cc2)s1	2.2	63.3*	·	?	-3.3	53.5*
COc1ccccc1CCNC(=O)c1cc(=O)c(OCc2ccc(F)cc2)cn1C	·	·	-14.0	·	·	·
CCOC(=O)c1ccc(NC(=O)COc2ccccc2CNCCO)cc1	-0.5	74.0*	6.8	-2.2	-7.8	1.8
CC1(Cc2ccc(Cl)cc2)C(=O)Nc2ccc(S(=O)(=O)NC3CCCCC3)cc21 (stereo unspecified)	i	·	·	-2.6	11.2	·
COc1ccc(NC(=O)c2cccn(OCc3ccc(F)cc3)c2=O)c(OC)c1	·	·	9.0	·	·	·
Cc1noc(C)c1S(=O)(=O)N1CCC(c2nnc(C(C)C)o2)CC1	·	·	5.0	·	·	·
Cc1ccc(C(=O)C[n+]2ccccc2)cc1	-7.7	63.9*	-1.4	-3.1	-5.1	-6.7
Cc1nn(-c2ccccc2Cl)c(Cl)c1/C=N/Nc1cccc(C(=O)O)c1	-0.3	77.3*	·	15.9*	-2.6	63.8*
O=C(CCSc1ccccc1)N1CCN(c2cc(-n3cncn3)ncn2)CC1	·	·	-10.0	·	·	·
COc1ccc(-c2noc(CCCC(=O)O)n2)cc1	-1.2	56.3*	-13.0	-0.2	-6.0	29.1
Cc1nc(-c2ccc(NC(=O)c3ccco3)cc2)cs1	i	78.5*	-3.2	-5.6	1.9	77.1*
CCOc1ccc(S(=O)(=O)Nc2cc(Cl)c(O)c3ccccc23)cc1	·	·	9.0	·	·	·
CC(C)C[C@H]1CNC(=S)N1CC1CCCN1C[C@H](Cc1ccc(O)cc1)N1C[C@H](Cc2ccccc2)N(CC2CCCCC2)C1=S (stereo partly specified)	i	66.6*	-1.9	-1.0	-4.8	-3.2
O=C(Nc1nc(-c2csc(NC(=O)c3ccc(S(=O)(=O)N4CCOCC4)cc3)n2)cs1)c1ccc(S(=O)(=O)N2CCOCC2)cc1	·	·	-9.0	·	·	·
CCOc1ccc(/C=C2\SC(=S)N(CCC(=O)O)C2=O)cc1	2.1	68.4*	3.2	-0.7	0.6	71.2*
CCOc1ccc(OCCC(=O)OCC(=O)c2c(N)n(CC(C)C)c(=O)n(C)c2=O)cc1	-0.4	·	·	0.2	0.7	·
Clc1ccc(OCCOCC2CO2)cc1 (stereo unspecified)	·	·	-8.0	·	·	·
Cc1ccc(C(=O)Sc2cccccc2=O)cc1	i	57.3*	6.4	-0.3	7.5	?
COc1ccc(N2CCN(C(=O)NC3CCCCC3)CC2)cc1	i	-20.5	-12.8	-0.9	2.3	·
O=c1oc2ccccc2cc1-c1cn2ccccc2n1	-0.3	81.3*	-6.2	-1.5	-12.1	?
CCOc1ccc(CN2C(=O)c3ccccc3C2=O)cc1C(=O)NC1CC(C)(C)NC(C)(C)C1	-0.2	84.7*	-6.2	-13.3	-2.8	-13.3
CCN(CC)C(=O)CSc1nc2ccccc2c(=O)n1CCC(=O)N1CCN(c2ccccc2)CC1	i	56.2*	0.6	-4.0	-1.9	0.5
O=c1[nH]cnc2nc[nH]c12	·	·	-9.0	·	·	·
COc1ccc(C2/C(=C(/O)c3ccc(Cl)cc3)C(=O)C(=O)N2CCN2CCOCC2)c(OC)c1 (stereo unspecified)	i	63.2*	·	0.6	0.9	-9.3
Cc1cc(=O)[nH]c(-n2nc(-c3cccs3)cc2NC(=O)C2CC2)n1	·	·	-4.0	·	·	·
SMILES	BH1578 lux ind	PrP 5UTR inh	SSB-PriA inh	FadD28 binding	PrPC TRFRET	PrP 5UTR single
Cc1cc(N)nc(Nc2ccc(C(N)=O)cc2)n1	·	·	-6.0	·	·	·
CCOc1cc(/C=N/Nc2cccc(C(=O)O)c2)ccc1OC(=O)c1ccccc1	-0.1	70.8*	·	0.3	15.1	?
Cc1ccccc1N=Nc1c(N)n[nH]c1N	-0.6	54.7*	26.6	-0.5	2.4	-26.4
COc1ccc(C(=O)Nc2ccccn2)cc1S(=O)(=O)N1CCOCC1	i	-17.2	10.4	-3.4	-1.1	·
O=C1N(c2ccccc2)CC2C(c3ccccc3)C(c3ccccc3)N3CCCC123 (stereo unspecified)	·	·	·	·	2.0	·
COc1ccc(C(=O)N/C(=C\c2ccc3c(c2)OCO3)C(=O)N2CCOCC2)cc1	-0.7	76.6*	0.2	-0.9	0.0	?
CCOC(=O)C1(CC)Oc2ccccc2C(c2ccc(OC)cc2)=C1C(=O)OC (stereo unspecified)	-1.6	71.5*	-15.1	-0.2	9.7	-6.6
Cc1cccc(NC(=O)CS(=O)(=O)c2cn(C)c3ccccc23)c1	-0.3	-6.6	-2.4	-0.5	1.9	·
CC(C)C(=O)NCc1ccnc(N(C)C)n1	·	·	-39.0	·	·	·
O=C(CSCc1nc2ccccc2[nH]1)Nc1ccccc1	1.0	78.3*	-3.2	-0.2	-1.6	-4.6
C=CCn1c(O)c(C=Nc2ccc(OC)cc2C)c(=O)[nH]c1=O	i	55.2*	-13.8	1.2	3.4	0.4
COc1ccc(C=NNC(=O)c2cccc(NC(C)=O)c2)c(C(=O)O)c1OC	·	·	3.8	·	·	·
CCNC(=S)NNC(=O)c1cc(-c2ccc(OCC)cc2)nc2ccccc12	i	58.4*	8.4	-2.7	-1.2	26.6
CCOC(=O)CC/C(C)=N\N=C1\SC(CC(=O)O)C(=O)N1c1ccccc1 (stereo unspecified)	i	84.9*	·	-1.6	0.3	-18.3
O=C(NCc1ccc(Cl)cc1)NCc1cncc(-c2ccsc2)c1	·	·	-21.0	·	·	·
CNCC(=O)O	0.5	92.5*	-5.8	-2.4	7.4	8.1
COc1cc(C(=O)N2CCN(c3cc(Cl)ccc3Cl)CC2)cc(OC)c1OC	-0.2	56.4*	-11.0	0.7	2.0	88.3*
O=C(Cn1nc(C2CC2)n(-c2ccccc2)c1=O)N1CCc2ccccc21	·	·	0.0	·	·	·
CN(C(=O)CCCn1nc(-c2cccs2)ccc1=O)c1ccccc1	·	·	9.0	·	·	·
CCOC(=O)C(C)Oc1cccc2c(=O)n(CC(=O)NCc3ccccc3)ccc12 (stereo unspecified)	-0.2	75.4*	-13.2	-1.7	10.2	88.0*
O=c1cc(-c2ccc(O)cc2)oc2ccc3ccccc3c12	i	78.1*	-18.2	·	5.4	72.8*
COc1ccccc1N1CCN(C(=O)/C=C/c2cccc(F)c2)CC1	·	·	9.0	·	·	·
CCC1=Nc2cc(C(=O)NCCCOC)ccc2Sc2ccccc21	-1.7	77.0*	0.2	0.0	1.6	36.2
COc1ccc(-c2ccc(=O)n(Cc3cc(=O)n4ccccc4n3)n2)cc1	-0.2	66.2*	-20.7	-1.6	-12.7	9.0
CNC(=S)NN=C(C)c1ccc(N2CCOCC2)cc1	·	·	-11.6	·	·	·
COc1cc(SC)ccc1C(=O)Nc1ncc(C)s1	-0.2	74.1*	-12.1	-2.1	2.7	69.2*
CCOC(=O)C1=CN(Cc2ccco2)S(=O)(=O)N(C)C1c1ccc(C(F)(F)F)cc1 (stereo unspecified)	i	1.3	-12.2	0.4	-0.7	·
Cc1ccc([N+](=O)[O-])cc1NC(=O)c1ccc2c(c1)OCO2	i	-27.0	-8.6	-3.2	2.3	·
Cc1ccc2nc3sc(C(=O)N4CCOCC4)c(N)c3cc2c1	-0.4	85.6*	-14.5	-4.2	-4.5	69.4*
